The record followed here is PubChem BioAssay (EPA / NIEHS).

Inconclusive results are not listed. Active and inactive are the calls of the source. The calls were made as follows, unless noted: active = hit-call score of the fitted dose curve at least 0.9, where 1 is the maximum; inconclusive = response in the unintended direction; inactive = score below 0.9.

Tested on in the first experiment: not listed separately
The experiment can be described thus: CCTE_Simmons_CellTiterGLO_HEK293T: Viability Assessment in CCTE's Assays for Thyroperoxidase (TPO) Inhibition, Simmons Lab (AID 2283665).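 As to AC50: cells exposed to compound for 24 h before readout; actives reduce ATP signal below DMSO vehicle meaning cytotoxicity.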
Conditions: not given
The procedure, abridged: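 HEK293T cells in DMEM with 1% FBS were dosed with 8 concentrations (5 nM–87.5 uM final, 0.5% DMSO) for 24 hr at 37C; ATP content was read by CellTiter-Glo luminescence, loss-of-signal versus DMSO, three biological replicates.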
On to `O=C(O)c1cccc(N(Cc2cccnc2)c2ccc(OC(F)F)c(OC(F)F)c2)c1`, for which the outcome was inactive.
Take `CC(C)=CCCC(C)=CC=O`: the molecule was called inactive.
The same measure, in the same setting: the value for `CC/C(=C\C(=N/O)C(N)=O)C(C)[N+](=O)[O-]` (stereo unspecified) was “inactive”.
Broadly, the AC50 is the concentration giving half of the maximal activity seen. On to `CCCN(C1CCN(C(=O)C2CCNCC2)CC1)[C@@H]1CCc2ccc(OC)cc2C1`, for which the AC50 is 18.2 µM (active).
Still for that read-out and setting: in the case of `CCC(C)(C)C(=O)O[C@H]1C[C@@H](C)C=C2C=C[C@H](C)[C@H](CC[C@@H]3C[C@@H](O)CC(=O)O3)[C@H]21` it was 43.8 µM (active).
With `CN(C)c1ccc(N=NS(=O)(=O)O)cc1`, the outcome was inactive.
In the case of `CC[C@H](C)C(=O)O[C@H]1C[C@@H](C)C=C2C=C[C@H](C)[C@H](CC[C@@H]3C[C@@H](O)CC(=O)O3)[C@H]21`, the outcome was inactive.
Take `On1ccccc1=S`: the molecule was classed as inactive.
Still for that read-out and setting: the value for `CC(C)=CCCC(C)CCO` (stereo unspecified) was “inactive”.
With `CCOc1cccc(-n2cc(C(=O)N3CCN(c4cc(C(=O)O)c5ccccc5c4)CC3)nc2-c2ccc(C)cc2)c1`, the AC50 is 22.6 µM (active).
On to `C=CC(=C)CCC=C(C)C`, for which the call was inactive.
Turning to `CCCCCCc1ccc(O)cc1O`, the AC50 was 21.3 µM (active).

Tested on in the next experiment: not listed separately
The experiment can be described thus: Tanguay_ZF_120hpf_TR_legacy: (Legacy) Oregon State University Tanguay Lab 120 Hour Post-fertilization zebrafish Assay for Touch Response (AID 2283667).
Conditions: not given
In outline: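 Tropical 5D wild-type zebrafish embryos were exposed statically in sealed, foil-covered plates at 28C until 120 hpf, with 0.64% (vol/vol) final DMSO. Touch response was scored as present or absent; embryos that died were not scored.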
For the molecule `O=C(O)c1cccc(N(Cc2cccnc2)c2ccc(OC(F)F)c(OC(F)F)c2)c1`, the result was inactive.
The same measure, in the same setting: in the case of `CC(C)CCCCCCOC(=O)c1ccc(C(=O)OCCCCCCC(C)C)c(C(=O)OCCCCCCC(C)C)c1` it was “inactive”; in that of `Cc1ccc(C)c(O)c1`, “inactive”; in that of `CCOCCO`, “inactive”.
As for `CC/C(=C\C(=N/O)C(N)=O)C(C)[N+](=O)[O-]` (stereo unspecified), the result was inactive.
Still for that read-out and setting: in the case of `CCCN(C1CCN(C(=O)C2CCNCC2)CC1)[C@@H]1CCc2ccc(OC)cc2C1` it was “inactive”; in that of `O=C1OC(=O)C2C3C=CC(C3)C12` (stereo unspecified), “inactive”.
Turning to `CCC(C)(C)C(=O)O[C@H]1C[C@@H](C)C=C2C=C[C@H](C)[C@H](CC[C@@H]3C[C@@H](O)CC(=O)O3)[C@H]21`, the concentration at half-maximal activity (AC50) was 0.664 µM (active).
Regarding `Cc1ccc(S(=O)(=O)O)cc1C`, the molecule was called inactive.
Still for that read-out and setting: the value for `CN(C)c1ccc(N=NS(=O)(=O)O)cc1` was “inactive”; that for `CC[C@H](C)C(=O)O[C@H]1C[C@@H](C)C=C2C=C[C@H](C)[C@H](CC[C@@H]3C[C@@H](O)CC(=O)O3)[C@H]21` was “inactive”.
On to `CC(C)=CCC/C(C)=C/CO`, for which the outcome was inactive.
As to `On1ccccc1=S`, the outcome was inactive.
As to `CCCCCCCCCCCCc1ccccc1`, the outcome was inactive.
On the same count and under the same terms, in the case of `CC(C)c1cccc(C(C)C)c1N1C(=O)c2ccc(O)cc2C1=O` it was “inactive”; in that of `COC(=O)CC(=O)OC`, “inactive”.
In the case of `CCCCCCCCCCCCCCCO`, the molecule was called inactive.
On the same count and under the same terms, in the case of `CC(C)=CCCC(C)CCO` (stereo unspecified) it was “inactive”.
For `COc1ccc(/C=C/S(=O)(=O)NC(=O)c2ccc(C)cc2Cl)cc1`, the outcome was inactive.
For `C=CCCCCCCCCC(=O)O`, the molecule was called inactive.
Consider `Cn1c(=O)cc(Oc2ccc(F)cc2F)c2cnc(NCC(C)(C)O)nc21`, for which the call was inactive.
The same measure, in the same setting: in the case of `COC(=O)c1ccccc1O` it was “inactive”; in that of `CCOc1cccc(-n2cc(C(=O)N3CCN(c4cc(C(=O)O)c5ccccc5c4)CC3)nc2-c2ccc(C)cc2)c1`, “inactive”.
With `C=CC(=C)CCC=C(C)C`, the call was inactive.
Same read-out and setting: the value for `CCCCCCc1ccc(O)cc1O` was “inactive”.

Read-out in the next experiment: Cytochrome P450 (CYP24A1_1), CYP24A1 (gene 1591)
The experiment can be described thus: LTEA_HepaRG_CYP24A1_1: Life Technologies and Expression Analysis (LTEA) Assay for Cytochrome P450 (CYP24A1_1) using HepaRG (AID 2283671; active = hit-call score of the fitted dose curve at least 0.9, where 1 is the maximum; inactive = score below 0.9). The settings on record: mRNA level, 48 h; actives raise or lower the signal. How it is done:
LTEA_HepaRG is a cell based, multiplexed-readout assay that uses HepaRG, a human liver cell line, with measurements taken at 48 hours after chemical dosing on a 96-well plate.LTEA_HepaRG_CYP24A1_1 is one of 102 assay component(s) measured in the LTEA HepaRG cell culture assay. It is a marker of NR mediated metabolism.Data from the assay component LTEA_HepaRG_CYP24A1_1 was analyzed into 1 endpoint. This assay endpoint, LTEA_HepaRG_CYP24A1_1, was analyzed with bidirectional fitting relative to DMSO as the negative control and baseline of activity. Using a type of inducible reporter, measures of mRNA induction for gain or loss-of-signal activity can be used to understand regulation of transcription factor activity. To generalize the intended target to other relatable targets, this assay endpoint is annotated to the cyp intended target family, where the subfamily is xenobiotic metabolism.
A total of 1060 chemcials from the ToxCast library were tested in eight-point concentration-response experiments. Cell culture and cytotoxicity assays were conducted at Thermo Fisher Scientific's Custom Services facility (Madison, WI). A single lot of human HepaRG cells (Thermo Fisher Scientific, Frederick, MD) was used for the cell culture experiments. 96-well format collagen type I coated plates of human HepaRG cells were prepared using established methods. Briefly, cryopreserved HepaRG cells were thawed, plated at a density of approximately 100,000 cells/well in HepaRG Thaw, Plate, and General Purpose media (HPRG770, Thermo Fisher Scientific), and incubated for 48 hours. 0.5% DMSO was selected as vehicle control to balance the requisite need of DMSO in HepaRG cultures to maintain differentiation (for example, baseline metabolism, proportions of hepatocytes vs. cholangiocytes), while enabling further hepatic receptor pathway activation (for example, PXR and CAR) in response to chemical exposure. 48 hours after plating, the culture medium was replaced with HepaRG Serum-Free Incudtion Media. Cells were exposed to each test chemical in duplicate and maintained in CO2 incubators for another 48 hours. Chemical plates were thawed to room temperature and 200x concentrations of treatment groups were prepared. 8-point conentration-reponse curves were made with the highest exposure at 100 uM, followed by half-log dilutions, all in 0.5% DMSO. […] Fluidigm's 96.96 Dynamic ArrayTM (Fluidigm, Amsterdam, the Netherlands) technology was used for gene expression analyses by quantitative reverse transcription polymerase chain reaction (qRT-PCR, performed by Quintiles/Expression Analysis, Durham, NC)89. […]
In the case of `CC(C)CCCCCCOC(=O)c1ccc(C(=O)OCCCCCCC(C)C)c(C(=O)OCCCCCCC(C)C)c1`, the molecule was classed as inactive.
The same measure, in the same setting: the value for `O=C(O)c1cccc(Oc2ccccc2)c1` was “inactive”.
The same measure, in the same setting: the value for `CC(C)c1cccc(C(C)C)c1N1C(=O)c2ccc(O)cc2C1=O` was “inactive”.
`C=CC(=C)CCC=C(C)C`: the molecule was classed as inactive.
